Drawing on PubChem BioAssay (NCI), this text covers growth for eight molecules.

Some test systems named below: NCI-H23 lung; NCI-H226 lung; NCI-H322M lung; HOP-62 NSCLC; NCI-H460 lung; HOP-92 NSCLC; NCI-H522 lung; A549/ATCC NSCLC; 786-0 renal; COLO 205 colon; DU-145 prostate; K-562 leukemia; MALME-3M melanoma; MDA-MB-231 breast; RXF 393 renal; SF-268 CNS; SF-295 CNS; SF-539 CNS; UACC-257 melanoma; M14 melanoma.
Common to all, as to assay: NCI-60 one-dose screen, 48 h (100 = growth as untreated, 0 = no growth, -100 = all killed)
Common to all, as to settings: 10 µM unless noted

The panel holds about 83,000 compounds, 20% with a hit somewhere; the sample as a whole holds those more often.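 Each cell line was grown in a 96-well plate and treated with one concentration of compound for 48 hours. Values below 10 were considered active.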 A number with no mark means an inactive call. Active and inactive are the calls of the source.

Regarding `Fc1cccc(Cl)c1/C=N/Nc1nc(N/N=C/c2c(F)cccc2Cl)nc(N2CCCCC2)n1`, the growth with NCI-H23 lung is 44.8%; in the experiment with NCI-H226 lung, 53.9%; in the experiment with NCI-H322M lung it was 35.8%; in the experiment on HOP-62 NSCLC it was 25.9%; with NCI-H460 lung, 19.9%; in the experiment with HOP-92 NSCLC, -1.32% (active). Further, the growth was 10.4% in the experiment with NCI-H522 lung; 21.6% in the experiment on A549/ATCC NSCLC; 28.3% with 786-0 renal; -16.7% (active) in the experiment on COLO 205 colon; 61% in the experiment on DU-145 prostate; 32.3% in the experiment on K-562 leukemia. The growth in the experiment with MALME-3M melanoma was -4.19% (active); in the experiment with MDA-MB-231 breast, 42.1%; in the experiment on RXF 393 renal, -3.38% (active); in the experiment with SF-268 CNS, 36.7%; in the experiment on SF-295 CNS, 2.57% (active); in the experiment with SF-539 CNS, 56.3%. The growth is 11.7% in the experiment on UACC-257 melanoma and 11.9% with M14 melanoma.

Regarding `CN1CCN(c2ccc(Nc3nc(NCCNS(=O)(=O)c4ccc(Cl)cc4)c4sccc4n3)cc2)CC1`, the growth is 96% in the experiment on NCI-H23 lung; 105% with NCI-H226 lung; 99.4% with NCI-H322M lung; 104% in the experiment on HOP-62 NSCLC; 98.8% with NCI-H460 lung; 49.4% in the experiment on HOP-92 NSCLC. For the same molecule, the growth with NCI-H522 lung is 106%; with A549/ATCC NSCLC it was 92.7%; in the experiment on 786-0 renal, 75.8%; in the experiment with COLO 205 colon it was 99.7%; with DU-145 prostate, 98.2%; in the experiment on K-562 leukemia it was 9.68% (active). The growth with MALME-3M melanoma was 105%; in the experiment on MDA-MB-231 breast it was 95%; in the experiment on RXF 393 renal, 41.2%; in the experiment with SF-268 CNS, 70%; in the experiment with SF-295 CNS, 97.9%; in the experiment on SF-539 CNS, 85.5%. Further, the growth in the experiment with UACC-257 melanoma was 87.5%; with M14 melanoma it was 102%.

In the case of `C#C[C@]1(O)CC[C@H]2[C@@H]3CC=C4c5sc(N6CCN(C)CC6)nc5CC[C@]4(C)[C@H]3CC[C@@]21C`, the growth with NCI-H23 lung is 57%; in the experiment on NCI-H226 lung, 86.8%; in the experiment with NCI-H322M lung, 77.4%; with HOP-62 NSCLC, 54.8%; with NCI-H460 lung, 49.2%; in the experiment with HOP-92 NSCLC, 82.7%. The growth in the experiment on NCI-H522 lung is 28.1%; in the experiment on A549/ATCC NSCLC, 54.7%; in the experiment on 786-0 renal it was -39.2% (active); in the experiment on COLO 205 colon it was 66.5%; with DU-145 prostate, 75.5%; in the experiment with K-562 leukemia, 0.102% (active). Moreover, the growth with MALME-3M melanoma is 56.9%; in the experiment with MDA-MB-231 breast, 62%; with RXF 393 renal, -22.1% (active); in the experiment with SF-268 CNS, 52.4%; in the experiment with SF-295 CNS, -39.8% (active); with SF-539 CNS, 7.74% (active). The growth is 61.5% with UACC-257 melanoma and -73.4% (active) with M14 melanoma.

Regarding `O=C(/C=C/Nc1ccc(S(=O)(=O)Nc2ncccn2)cc1)c1ccc(N=Cc2c(O)[nH]c3ccccc23)cc1`, the growth was 96.5% with NCI-H23 lung; 107% in the experiment with NCI-H226 lung; 114% in the experiment on NCI-H322M lung; 108% in the experiment on HOP-62 NSCLC; 105% in the experiment on NCI-H460 lung; 93.6% in the experiment on HOP-92 NSCLC. The growth in the experiment with NCI-H522 lung was 98.7%; with A549/ATCC NSCLC, 102%; in the experiment on 786-0 renal, 96.2%; in the experiment with COLO 205 colon, 117%; in the experiment on DU-145 prostate it was 116%; with K-562 leukemia it was 97.1%. Also, the growth with MALME-3M melanoma was 127%; in the experiment on MDA-MB-231 breast, 99.9%; with RXF 393 renal it was 113%; in the experiment on SF-268 CNS it was 112%; with SF-295 CNS, 105%; with SF-539 CNS, 102%. Besides, the growth is 101% with UACC-257 melanoma and 109% in the experiment on M14 melanoma.

Regarding `COC(=O)c1cccc(NC2=C(Cl)C(=O)C(C)=C(C)C2=O)c1`, the growth with NCI-H23 lung is 92.4%; in the experiment with NCI-H226 lung it was 85.9%; in the experiment on NCI-H322M lung it was 100%; in the experiment on HOP-62 NSCLC it was 94.8%; in the experiment with NCI-H460 lung, 101%; in the experiment with HOP-92 NSCLC, 33.9%. Also, the growth in the experiment on NCI-H522 lung was 95.8%; with A549/ATCC NSCLC, 115%; in the experiment with 786-0 renal, 104%; in the experiment with COLO 205 colon, 114%; with DU-145 prostate, 110%; in the experiment on K-562 leukemia it was 5.25% (active). Besides, the growth in the experiment on MALME-3M melanoma was 95.8%; in the experiment on MDA-MB-231 breast, 36.5%; in the experiment on RXF 393 renal, 104%; in the experiment on SF-268 CNS, 97.4%; in the experiment on SF-295 CNS, 108%; in the experiment on SF-539 CNS, 99.3%. Moreover, the values for the growth in the experiment on UACC-257 melanoma and with M14 melanoma were 108% and 92.3%, respectively.

Turning to `CCCCSC1=C(Cl)CN(c2ccccc2)C1=O`, the growth in the experiment with NCI-H23 lung was 102%; with NCI-H226 lung, 102%; in the experiment on NCI-H322M lung, 101%; with HOP-62 NSCLC, 111%; in the experiment on NCI-H460 lung, 104%; in the experiment with HOP-92 NSCLC it was 95.7%. The growth is -9.23% (active) in the experiment with NCI-H522 lung; 104% with A549/ATCC NSCLC; 108% in the experiment with 786-0 renal; 125% in the experiment on COLO 205 colon; 104% in the experiment on DU-145 prostate; 91.6% in the experiment with K-562 leukemia. In addition, the growth was 94.6% in the experiment with MALME-3M melanoma; 98.2% in the experiment with MDA-MB-231 breast; 109% with RXF 393 renal; 106% in the experiment on SF-268 CNS; 98.8% in the experiment on SF-295 CNS; 97.3% in the experiment with SF-539 CNS. The growth in the experiment with UACC-257 melanoma was 101%; with M14 melanoma, 103%.

For the molecule `N#Cc1c(-c2ccc(Br)cc2)cc(-c2c[nH]c3ccccc23)nc1N`, the growth is 51.3% with NCI-H23 lung; 60% in the experiment on NCI-H226 lung; 67.6% in the experiment on NCI-H322M lung; 42.5% with HOP-62 NSCLC; 16.7% in the experiment on NCI-H460 lung; 43.6% with HOP-92 NSCLC. Further, the growth in the experiment on NCI-H522 lung was 11%; in the experiment on A549/ATCC NSCLC it was 42.1%; with 786-0 renal, 79.7%; in the experiment on COLO 205 colon it was 51.5%; with DU-145 prostate it was 70%; with K-562 leukemia, 18.6%. Besides, the growth is 73.9% with MALME-3M melanoma; 46% in the experiment with MDA-MB-231 breast; 25.9% with RXF 393 renal; 56.9% in the experiment with SF-268 CNS; 52.4% in the experiment with SF-295 CNS; 43% in the experiment with SF-539 CNS. The growth with UACC-257 melanoma was 94.4%; in the experiment with M14 melanoma, 44.6%.

For the molecule `NS(=O)(=O)c1ccc(CCn2c(-c3ccc(C(=O)O)cc3)nc(-c3ccccc3)c2-c2ccccc2)cc1`, the growth in the experiment on NCI-H23 lung is 98.4%; in the experiment on NCI-H226 lung, 98.3%; with NCI-H322M lung, 97%; in the experiment with HOP-62 NSCLC, 104%; in the experiment on NCI-H460 lung, 107%; in the experiment with HOP-92 NSCLC it was 94.6%. The growth is 96.8% in the experiment on NCI-H522 lung; 105% in the experiment on A549/ATCC NSCLC; 103% in the experiment with 786-0 renal; 112% in the experiment on COLO 205 colon; 102% in the experiment on DU-145 prostate; 96.8% with K-562 leukemia. For the same molecule, the growth in the experiment on MALME-3M melanoma is 97.9%; in the experiment on MDA-MB-231 breast it was 92.6%; with RXF 393 renal, 104%; in the experiment with SF-268 CNS, 93.8%; in the experiment on SF-295 CNS, 101%; in the experiment with SF-539 CNS it was 99.1%. Further, the growth with UACC-257 melanoma and in the experiment with M14 melanoma was 105% in each case.
